Among the data in PubChem BioAssay (NCI) are growth values, retold here.

Test systems include HCT-15 colon; HT29 colon; SNB-75 CNS; SNB-19 CNS; U251 CNS; PC-3 prostate; SK-MEL-5 melanoma; UACC-62 melanoma; LOX IMVI melanoma; SK-MEL-28 melanoma; SK-MEL-2 melanoma; EKVX NSCLC; SN12C renal; UO-31 renal; TK-10 renal; ACHN renal; A498 renal; CCRF-CEM leukemia; MOLT-4 leukemia; CAKI-1 renal.
Holding throughout (test): NCI-60 one-dose screen, 48 h (100 = growth as untreated, 0 = no growth, -100 = all killed)
What all share (details): 10 µM unless noted

This is part of a sample that, as a whole, favours compounds with a hit. Of some 83,000 tested, about 20% had one in any assay.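 96-well plates, one dose, 48 hours. Percent growth reported; active if below 10.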 A number with no mark means an inactive call. Calls of active or inactive are those of the source.

In the case of `CNNc1ncnc2c1cnn2-c1ccc(S(N)(=O)=O)cc1`, the growth was 103% with HCT-15 colon; 95.2% in the test with HT29 colon; 104% in the test with SNB-75 CNS; 105% in the test with SNB-19 CNS; 98.5% in the test on U251 CNS; 81.4% in the test on PC-3 prostate. Further, the growth with SK-MEL-5 melanoma was 91.2%; in the test with UACC-62 melanoma it was 100%; in the test with LOX IMVI melanoma, 97.5%; in the test with SK-MEL-28 melanoma it was 109%; in the test on SK-MEL-2 melanoma, 98.3%; in the test on EKVX NSCLC it was 106%. In addition, the growth in the test with SN12C renal was 105%; with UO-31 renal it was 94.3%; in the test with TK-10 renal, 102%; in the test with ACHN renal, 93%; in the test on A498 renal it was 112%; with CCRF-CEM leukemia it was 81.6%. Besides, the growth with MOLT-4 leukemia was 86.6%.
`CC(=O)N1N=C(c2ccc(Nc3ccnc4cc(Cl)ccc34)cc2)CC1c1ccc(Cl)cc1` (configuration not stated): the growth is 30.1% in the test on HCT-15 colon; 25.9% in the test on HT29 colon; 59.6% with SNB-75 CNS; 65.6% in the test with SNB-19 CNS; 57.9% in the test with U251 CNS; 37.8% with PC-3 prostate. Further, the growth in the test with SK-MEL-5 melanoma was -50.1% (active); with UACC-62 melanoma it was 44.2%; in the test with LOX IMVI melanoma it was 33.6%; in the test with SK-MEL-28 melanoma, 45.9%; in the test with SK-MEL-2 melanoma, 54.1%; with EKVX NSCLC, 36.4%. In addition, the growth with SN12C renal is 61.9%; in the test with UO-31 renal, 24.1%; in the test with ACHN renal it was 34.1%; with CAKI-1 renal, 44.7%; in the test with A498 renal it was 43.9%; in the test with CCRF-CEM leukemia it was 31%. In addition, the growth in the test with MOLT-4 leukemia was 34.2%.
Turning to `O=C(N/N=C/c1cccc(O)c1)c1ccc(C(F)(F)F)nc1Nc1cccc(C(F)(F)F)c1`, the growth in the test on HCT-15 colon is 11.5%; in the test with HT29 colon it was 7.96% (active); in the test on SNB-75 CNS, -5.22% (active); with SNB-19 CNS it was 26.2%; in the test on U251 CNS, 2.76% (active); in the test with PC-3 prostate, -8.91% (active). Besides, the growth with SK-MEL-5 melanoma is 8.39% (active); with UACC-62 melanoma it was 0.893% (active); in the test with LOX IMVI melanoma, -18.2% (active); in the test on SK-MEL-28 melanoma, 24.7%; in the test with SK-MEL-2 melanoma, 12.9%; in the test on EKVX NSCLC, 5.06% (active). For the same compound, the growth with SN12C renal was 7.08% (active); in the test with UO-31 renal, -9.68% (active); in the test with TK-10 renal, 15.6%; in the test with ACHN renal it was -6.85% (active); in the test on CAKI-1 renal it was -22% (active); in the test with CCRF-CEM leukemia, -38.3% (active). Also, the growth with MOLT-4 leukemia is -20.5% (active).
As for `O=C(Nc1ccccc1)P(=O)(O)c1ccccc1`, the growth in the test on HCT-15 colon was 99.5%; with HT29 colon, 114%; in the test on SNB-75 CNS it was 78.8%; in the test on SNB-19 CNS it was 103%; with U251 CNS, 94.6%; in the test on PC-3 prostate, 95.5%. For the same compound, the growth in the test on SK-MEL-5 melanoma was 102%; with UACC-62 melanoma, 94.1%; in the test with LOX IMVI melanoma, 96%; in the test with SK-MEL-28 melanoma, 102%; in the test with SK-MEL-2 melanoma, 118%; in the test on EKVX NSCLC, 113%. The growth was 92.1% with SN12C renal; 76.9% in the test on UO-31 renal; 107% with TK-10 renal; 93.9% in the test on ACHN renal; 117% in the test on CAKI-1 renal; 120% in the test on CCRF-CEM leukemia. In the test on MOLT-4 leukemia, the growth was 95%.
With `CC[C@@H](c1ccc(O)c(O)c1)[C@@H](CC)c1ccc(O)c(O)c1`, the growth in the test with HCT-15 colon was 58.1%; in the test on HT29 colon, 95.4%; with SNB-75 CNS, 82.4%; with SNB-19 CNS, 97.7%; in the test on U251 CNS it was 89.9%; in the test on PC-3 prostate it was 75.5%. Moreover, the growth was 91.4% in the test with SK-MEL-5 melanoma; 64.5% in the test with UACC-62 melanoma; 61% with LOX IMVI melanoma; 87.1% with SK-MEL-28 melanoma; 93.6% in the test with SK-MEL-2 melanoma; 117% in the test on EKVX NSCLC. The growth was 99.8% in the test with SN12C renal; -1.68% (active) with UO-31 renal; 97% in the test on TK-10 renal; 9.03% (active) in the test with ACHN renal; 6.55% (active) in the test on CAKI-1 renal; 7.86% (active) in the test with CCRF-CEM leukemia. The growth with MOLT-4 leukemia is 59.9%.
Turning to `CC(=O)Nc1cc(C(c2ccccc2)c2ccccc2)cc(C(c2ccccc2)c2ccccc2)c1C`, the growth is 50.5% in the test with HCT-15 colon; 47.8% in the test on HT29 colon; 34.2% with SNB-75 CNS; 71.4% with SNB-19 CNS; 46.8% in the test with U251 CNS; 15.4% in the test on PC-3 prostate. For the same compound, the growth in the test on SK-MEL-5 melanoma was 45.6%; in the test on UACC-62 melanoma it was 50%; in the test on LOX IMVI melanoma it was 53%; with SK-MEL-28 melanoma, 56.8%; in the test with SK-MEL-2 melanoma, 27%; with EKVX NSCLC, 61.4%. The growth was 69.7% in the test with SN12C renal; 49.3% with UO-31 renal; 84.3% in the test on TK-10 renal; 51.1% with ACHN renal; 49.2% in the test with CAKI-1 renal; 34.1% with CCRF-CEM leukemia. Besides, the growth in the test on MOLT-4 leukemia was 8.92% (active).
Consider `CN(C)CCC(=O)Nc1ccc(-n2cc(-c3cccc(NC(=S)Nc4cccc(-c5cn(-c6ccc(NC(=O)CCN(C)C)cc6)nn5)c4)c3)nn2)cc1`, for which the growth is 92.5% in the test on HCT-15 colon; 28.4% in the test on HT29 colon; 119% in the test with SNB-75 CNS; 106% with SNB-19 CNS; 70.9% with U251 CNS; 89% in the test on PC-3 prostate. The growth is 97.2% with SK-MEL-5 melanoma; 114% in the test on UACC-62 melanoma; 19.3% in the test with LOX IMVI melanoma; 133% with SK-MEL-28 melanoma; 91.6% in the test with SK-MEL-2 melanoma; 101% with EKVX NSCLC. Also, the growth was 91.4% with SN12C renal; 135% with UO-31 renal; 142% in the test on TK-10 renal; 117% with ACHN renal; 130% in the test on CAKI-1 renal; 48.4% in the test on CCRF-CEM leukemia. The growth in the test on MOLT-4 leukemia is 47.2%.
In the case of `Clc1ccc2c(c1)C(Br)c1cc(Cl)cc(Cl)c1-2` (configuration not stated), the growth is 78.1% with HCT-15 colon; 111% in the test on HT29 colon; 73.5% in the test with SNB-75 CNS; 90.9% in the test with SNB-19 CNS; 79.5% with U251 CNS; 82.6% with PC-3 prostate. Moreover, the growth in the test with SK-MEL-5 melanoma is 51.2%; in the test on UACC-62 melanoma, 66.1%; in the test on LOX IMVI melanoma, 4.27% (active); in the test with SK-MEL-28 melanoma, 112%; in the test with SK-MEL-2 melanoma it was 95.5%; in the test on EKVX NSCLC, 46.2%. The growth was 27.5% in the test with SN12C renal; 76.6% in the test with UO-31 renal; 118% in the test with TK-10 renal; 99.1% with ACHN renal; 120% with A498 renal; -37.8% (active) with CCRF-CEM leukemia. In the test on MOLT-4 leukemia, the growth was -20.2% (active).
